The supplement of paper PMC10849652
Targets with a hit are over-represented here; the source holds about 7,900 in all. About 0.6% of all pairs of compound and target were hits. Values without a mark were called inactive.

Key:
Assay in all cases: log2 fold change, soluble protein after heating vs DMSO (PISA); higher = thermal stabilisation; K562 cells, 10 uM, 30 min; active = over 0.2 and 3.5 SD of the protein, either way, in both replicates (recomputed)
erlotinib = compound: C#Cc1cccc(Nc2ncnc3cc(OCCOC)c(OCCOC)cc23)c1 [erlotinib]
Procedure, shortened: (§1)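 Soluble protein was quantified by TMTpro 16plex LC-MS/MS after channel sums were equalised. It was obtained as the supernatant after 21,000xg for 90 min from pooled aliquots of K562 cells (2×10^6 cells/mL, 10 μM compound, 30 min) heated for 3 min across 48°C-58°C and extracted in PBS with 0.5% NP-40 at 4°C. Thermal stability values are relative to control samples and come from duplicates. They are given as log2 fold changes.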

[1] = compound: C/C(=N\NC(=O)C1=CC(=CC=C1)S(=O)(=O)N2CCOCC2)/C3=C(C=CC(=C3)Cl)O
Procedure, shortened: as §1

[2] = compound: C1=CC(=C(C=C1Cl)C2=NC3=NC=CN=C3C(=N2)NC4=CC=NC=C4)F
Procedure, shortened: as §1

[3] = compound: C1=CC(=CC=C1C2=NC3=C(N2)C=C(C=C3)C(=O)N)OC4=CC=C(C=C4)Cl
Procedure, shortened: as §1

[4] = compound: C1=CC2=C(C=CC(=C2)/C=C\3/C(=O)NC(=NCC4=CC=CS4)S3)N=C1
Procedure, shortened: as §1

[5] = compound: C1=CC2=NC=CN=C2C=C1/C=C/3\C(=O)NC(=O)S3
Procedure, shortened: as §1

[6] = compound: C1=CC=C(C=C1)C2=NC(=C(N2)C3=CC=NC=C3)C4=CC(=C(C=C4)Cl)O
Procedure, shortened: as §1

[7] = compound: C1=CC=C2C(=C1)C3=NNC4=CC=CC(=C43)C2=O
Procedure, shortened: as §1

[8] = compound: C1CCN(C1)C(=O)NC2=CC=CC(=C2)NC3=NC=C(C(=N3)NCCC4=CN=CN4)Br
Procedure, shortened: as §1

[9] = compound: C1CN(CCC1(CC2=CC=C(C=C2)Cl)N)C3=NC=NC4=C3C=CN4
Procedure, shortened: as §1

Chain of UniProt Q9Y3E5 (Q9Y3E5 whole entry, looked up): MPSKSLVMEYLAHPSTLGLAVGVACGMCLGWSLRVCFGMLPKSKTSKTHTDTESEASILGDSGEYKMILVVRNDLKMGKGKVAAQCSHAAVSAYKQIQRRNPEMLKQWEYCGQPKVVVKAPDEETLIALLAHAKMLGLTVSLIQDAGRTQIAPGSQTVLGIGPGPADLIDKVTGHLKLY
Chain of UniProt O00625 (O00625 whole entry, looked up): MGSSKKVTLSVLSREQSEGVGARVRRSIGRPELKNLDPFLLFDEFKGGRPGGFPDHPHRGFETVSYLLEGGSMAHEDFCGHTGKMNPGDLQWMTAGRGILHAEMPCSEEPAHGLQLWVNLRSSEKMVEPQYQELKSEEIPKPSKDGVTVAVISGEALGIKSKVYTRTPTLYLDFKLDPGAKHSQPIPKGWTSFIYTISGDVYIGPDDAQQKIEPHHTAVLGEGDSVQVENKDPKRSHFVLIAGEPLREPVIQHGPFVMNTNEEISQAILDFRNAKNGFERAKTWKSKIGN
Chain of UniProt Q9NR12 (Q9NR12 whole entry, looked up): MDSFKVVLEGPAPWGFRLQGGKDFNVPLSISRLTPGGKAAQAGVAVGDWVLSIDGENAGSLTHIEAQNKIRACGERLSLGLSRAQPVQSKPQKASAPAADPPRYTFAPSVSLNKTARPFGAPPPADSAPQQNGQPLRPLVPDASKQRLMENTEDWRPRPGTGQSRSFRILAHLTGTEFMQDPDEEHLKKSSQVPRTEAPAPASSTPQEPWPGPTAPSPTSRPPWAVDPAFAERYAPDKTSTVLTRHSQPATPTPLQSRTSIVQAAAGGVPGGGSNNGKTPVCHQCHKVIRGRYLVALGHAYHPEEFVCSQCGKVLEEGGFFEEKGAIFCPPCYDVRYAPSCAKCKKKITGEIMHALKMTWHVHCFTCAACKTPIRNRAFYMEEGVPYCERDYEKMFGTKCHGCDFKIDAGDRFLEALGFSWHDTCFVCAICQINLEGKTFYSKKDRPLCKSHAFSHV
Chain of UniProt P06454 (P06454 whole entry, looked up): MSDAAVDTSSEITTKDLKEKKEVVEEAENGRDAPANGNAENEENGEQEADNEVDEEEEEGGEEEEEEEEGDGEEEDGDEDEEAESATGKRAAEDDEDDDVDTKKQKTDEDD
Chain of UniProt Q9Y2Y1 (Q9Y2Y1 whole entry, looked up): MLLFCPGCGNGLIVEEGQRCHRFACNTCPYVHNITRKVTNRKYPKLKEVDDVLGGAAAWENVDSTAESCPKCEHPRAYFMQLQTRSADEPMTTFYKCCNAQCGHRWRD
Chain of UniProt Q92871 (Q92871 whole entry, looked up): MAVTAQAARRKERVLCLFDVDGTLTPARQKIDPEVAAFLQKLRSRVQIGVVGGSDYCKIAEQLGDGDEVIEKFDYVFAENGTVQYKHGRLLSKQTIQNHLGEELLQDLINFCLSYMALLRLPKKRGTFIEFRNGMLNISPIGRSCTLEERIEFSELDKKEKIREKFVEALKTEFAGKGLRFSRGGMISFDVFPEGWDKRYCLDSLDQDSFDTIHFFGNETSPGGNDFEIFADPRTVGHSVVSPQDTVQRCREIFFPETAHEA
Chain of UniProt Q5MIZ7 (Q5MIZ7 whole entry, looked up): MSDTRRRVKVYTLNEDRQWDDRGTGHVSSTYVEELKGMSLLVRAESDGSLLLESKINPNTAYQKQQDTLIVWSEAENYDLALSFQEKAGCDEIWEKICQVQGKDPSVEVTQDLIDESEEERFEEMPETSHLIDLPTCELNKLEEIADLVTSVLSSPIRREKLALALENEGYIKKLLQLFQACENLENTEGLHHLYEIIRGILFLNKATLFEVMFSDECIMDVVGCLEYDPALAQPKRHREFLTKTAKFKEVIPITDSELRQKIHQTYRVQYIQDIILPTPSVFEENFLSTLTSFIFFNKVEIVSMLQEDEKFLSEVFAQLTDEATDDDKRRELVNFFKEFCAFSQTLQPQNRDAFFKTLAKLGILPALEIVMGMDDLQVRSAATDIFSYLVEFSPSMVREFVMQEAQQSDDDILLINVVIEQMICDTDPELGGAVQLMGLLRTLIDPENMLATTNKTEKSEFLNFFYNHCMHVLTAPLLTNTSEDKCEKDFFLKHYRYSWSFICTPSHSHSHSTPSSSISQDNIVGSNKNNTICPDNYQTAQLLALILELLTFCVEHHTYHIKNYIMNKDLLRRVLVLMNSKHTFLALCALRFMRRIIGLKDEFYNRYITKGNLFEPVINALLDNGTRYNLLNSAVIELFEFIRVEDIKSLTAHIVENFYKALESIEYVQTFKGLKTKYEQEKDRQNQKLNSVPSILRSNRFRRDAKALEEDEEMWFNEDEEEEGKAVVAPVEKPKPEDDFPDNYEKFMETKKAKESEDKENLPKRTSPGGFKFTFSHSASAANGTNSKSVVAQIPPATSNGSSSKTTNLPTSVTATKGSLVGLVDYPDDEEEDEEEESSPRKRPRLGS
Chain of UniProt Q13356 (Q13356 whole entry, looked up): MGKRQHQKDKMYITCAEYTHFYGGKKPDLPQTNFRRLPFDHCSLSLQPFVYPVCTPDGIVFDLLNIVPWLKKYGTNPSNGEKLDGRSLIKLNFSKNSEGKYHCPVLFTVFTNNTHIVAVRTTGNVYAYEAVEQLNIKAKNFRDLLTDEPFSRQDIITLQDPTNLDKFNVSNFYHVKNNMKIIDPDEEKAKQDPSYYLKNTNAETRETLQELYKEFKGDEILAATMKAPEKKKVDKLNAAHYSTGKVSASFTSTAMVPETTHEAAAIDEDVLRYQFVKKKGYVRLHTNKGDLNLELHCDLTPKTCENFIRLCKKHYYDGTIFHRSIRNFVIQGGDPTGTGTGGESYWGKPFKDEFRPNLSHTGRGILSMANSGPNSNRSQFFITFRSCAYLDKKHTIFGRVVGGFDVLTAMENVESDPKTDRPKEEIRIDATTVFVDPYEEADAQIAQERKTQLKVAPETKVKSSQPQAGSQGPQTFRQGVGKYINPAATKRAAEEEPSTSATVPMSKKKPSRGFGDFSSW
Chain of UniProt O00232 (O00232 whole entry, looked up): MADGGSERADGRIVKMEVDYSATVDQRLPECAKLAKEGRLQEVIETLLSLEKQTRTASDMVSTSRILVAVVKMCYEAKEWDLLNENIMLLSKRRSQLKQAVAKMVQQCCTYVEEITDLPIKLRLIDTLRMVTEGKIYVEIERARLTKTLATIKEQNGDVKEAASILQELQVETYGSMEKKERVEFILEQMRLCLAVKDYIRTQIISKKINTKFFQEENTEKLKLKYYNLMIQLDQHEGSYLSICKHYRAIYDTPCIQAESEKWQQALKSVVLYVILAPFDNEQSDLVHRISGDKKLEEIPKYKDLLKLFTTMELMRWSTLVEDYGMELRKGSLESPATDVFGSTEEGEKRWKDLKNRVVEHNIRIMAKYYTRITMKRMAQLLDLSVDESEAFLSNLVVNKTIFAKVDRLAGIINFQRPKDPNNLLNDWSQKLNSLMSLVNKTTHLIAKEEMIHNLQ
Chain of UniProt P06737 (P06737 whole entry, looked up): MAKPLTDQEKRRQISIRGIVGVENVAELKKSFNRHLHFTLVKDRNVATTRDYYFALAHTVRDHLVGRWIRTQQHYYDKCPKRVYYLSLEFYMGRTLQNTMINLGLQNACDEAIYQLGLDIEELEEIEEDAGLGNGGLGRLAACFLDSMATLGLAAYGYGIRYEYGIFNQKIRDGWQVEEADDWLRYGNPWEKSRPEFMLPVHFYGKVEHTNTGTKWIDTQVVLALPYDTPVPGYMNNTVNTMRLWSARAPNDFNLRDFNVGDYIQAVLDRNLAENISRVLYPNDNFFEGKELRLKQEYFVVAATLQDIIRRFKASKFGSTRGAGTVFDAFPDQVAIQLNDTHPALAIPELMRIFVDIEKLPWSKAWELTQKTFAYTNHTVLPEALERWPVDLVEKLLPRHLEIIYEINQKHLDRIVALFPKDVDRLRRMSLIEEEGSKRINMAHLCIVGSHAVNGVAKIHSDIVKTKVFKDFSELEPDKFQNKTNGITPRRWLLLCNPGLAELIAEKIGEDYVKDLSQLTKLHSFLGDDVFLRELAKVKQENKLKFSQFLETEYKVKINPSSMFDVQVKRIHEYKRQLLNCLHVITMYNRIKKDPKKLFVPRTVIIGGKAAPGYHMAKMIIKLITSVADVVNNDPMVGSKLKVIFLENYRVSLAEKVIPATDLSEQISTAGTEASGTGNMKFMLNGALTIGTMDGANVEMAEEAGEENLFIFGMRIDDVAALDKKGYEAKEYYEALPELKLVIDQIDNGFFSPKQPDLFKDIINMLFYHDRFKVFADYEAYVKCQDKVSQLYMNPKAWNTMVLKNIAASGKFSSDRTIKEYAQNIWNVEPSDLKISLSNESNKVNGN
Chain of UniProt Q53EL6 (Q53EL6 whole entry, looked up): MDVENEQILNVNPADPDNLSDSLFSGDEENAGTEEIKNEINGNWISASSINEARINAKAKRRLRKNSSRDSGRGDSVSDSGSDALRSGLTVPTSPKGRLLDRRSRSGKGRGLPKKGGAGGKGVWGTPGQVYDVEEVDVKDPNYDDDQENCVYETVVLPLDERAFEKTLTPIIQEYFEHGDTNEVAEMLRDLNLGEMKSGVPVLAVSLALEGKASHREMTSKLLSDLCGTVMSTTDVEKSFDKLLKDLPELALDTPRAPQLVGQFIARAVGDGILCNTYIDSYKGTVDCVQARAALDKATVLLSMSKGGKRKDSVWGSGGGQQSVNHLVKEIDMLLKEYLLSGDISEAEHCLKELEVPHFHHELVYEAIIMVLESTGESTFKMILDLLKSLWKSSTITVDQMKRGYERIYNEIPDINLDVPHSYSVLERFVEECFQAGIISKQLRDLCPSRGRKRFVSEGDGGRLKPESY
Chain of UniProt O15162 (O15162 whole entry, looked up): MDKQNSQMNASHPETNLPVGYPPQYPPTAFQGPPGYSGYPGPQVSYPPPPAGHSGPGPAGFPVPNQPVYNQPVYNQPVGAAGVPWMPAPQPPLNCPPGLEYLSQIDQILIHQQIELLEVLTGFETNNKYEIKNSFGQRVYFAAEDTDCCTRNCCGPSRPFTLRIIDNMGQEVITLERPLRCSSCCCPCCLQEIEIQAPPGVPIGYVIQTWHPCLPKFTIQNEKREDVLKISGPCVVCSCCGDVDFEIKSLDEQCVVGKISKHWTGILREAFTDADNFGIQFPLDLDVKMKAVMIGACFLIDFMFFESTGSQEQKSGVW

Target	log2 fold change (erlotinib)	log2 fold change [1]	log2 fold change [2]	log2 fold change [3]	log2 fold change [4]	log2 fold change [5]	log2 fold change [6]	log2 fold change [7]	log2 fold change [8]	log2 fold change [9]
PI4K2A (UniProt Q9BTU6)	-0.037	-0.01	0.01	0.019	0.021	0.071	-0.029	0.01	-0.002	0.046
PRKCA (UniProt P17252)	0.117	0.041	0.04	-0.009	0.127	0.016	-0.019	-0.006	0.008	-0.074
PYGL (UniProt P06737)	-0.012	-0.008	0.001	0.037	0.047	-0.007	-0.02	0.008	-0.004	0.08
PLA2G15 (UniProt Q8NCC3)	0.064	0.004	0.038	-0.02	0.026	0.035	-0.007	0.021	0.01	0.052
PRPF38B (UniProt Q5VTL8)	-0.016	0.022	-0.049	0.082	-0.184	-0.085	-0.027	-0.146	-0.018	-0.054
PNN (UniProt Q9H307)	0.007	-0.001	0.032	0.024	0.025	0.085	-0.107	-0.11	–	–
PSMD12 (UniProt O00232)	-0.064	0	-0.017	-0.003	-0.023	-0.016	0.009	0.066	-0.042	-0.049
PRKCG (UniProt P05129)	-0.04	0.058	0.052	0.04	0.144	-0.033	0.074	0.023	-0.052	-0.138
PDPK1 (UniProt O15530)	0.02	0.083	0.026	0.064	0.068	-0.029	0.045	0.007	0.087	0.028
PSMC1 (UniProt P62191)	-0.093	-0.063	-0.034	0.037	-0.027	-0.028	-0.017	0.029	0.012	-0.004
POM121 (UniProt Q96HA1)	-0.013	-0.075	-0.127	0.033	0.118	-0.008	-0.137	-0.185	-0.087	-0.106
PHAX (UniProt Q9H814)	-0.004	0.042	0.045	0.009	0.023	0.054	-0.047	-0.101	-0.013	0.059
PRPF4B (UniProt Q13523)	0.002	0.044	-0.213	0.074	-0.046	-0.064	-0.14	-0.12	-0.103	-0.113
PIKFYVE (UniProt Q9Y2I7)	-0.174	0.111	0.082	0.082	-0.007	0.075	0.04	-0.014	0.037	-0.108
PTGFRN (UniProt Q9P2B2)	0.019	-0.006	0.021	0	-0.034	0.01	0.015	-0.053	-0.027	0.11
PDE4A (UniProt P27815)	0.012	0.013	0.319	0.024	0.027	0.06	-0.077	-0.01	0.023	-0.148
PIK3CB (UniProt P42338)	0.07	0.018	0.002	-0.022	0.081	0.09	0.032	0.014	-0.016	0.004
PLSCR1 (UniProt O15162)	-0.023	0.03	0.089	0.077	-0.004	0.022	0.061	-0.04	-0.008	0.05
PIK3CD (UniProt O00329)	-0.044	-0.224	0.095	0.181	0.114	0.241	-0.052	-0.063	-0.077	-0.013
PIK3R1 (UniProt P27986)	0.01	0.033	0.025	0.048	0.036	0.14	-0.022	-0.027	-0.024	0.05

Target	log2 fold change (erlotinib)	log2 fold change [1]	log2 fold change [2]	log2 fold change [3]	log2 fold change [4]	log2 fold change [5]	log2 fold change [6]	log2 fold change [7]	log2 fold change [8]	log2 fold change [9]
POLR3D (UniProt P05423)	0.068	-0.665 (active)	-0.087	-0.031	-0.733 (active)	-0.022	0.076	-0.004	-0.005	0.372
PDCD4 (UniProt Q53EL6)	0.107	-0.041	0.14	-0.051	0.16	0.145	0.072	0.108	0.024	0.027
PBK (UniProt Q96KB5)	0.103	0.117	-0.054	-0.037	0.083	0.028	0.067	0.016	-0.052	-0.105
PRMT7 (UniProt Q9NVM4)	0.093	0.132	0.064	-0.017	0.142	0.018	-0.109	-0.039	0.031	-0.031
POLA2 (UniProt Q14181)	0.042	0.086	0.021	-0.033	0.048	0.048	-0.044	-0.013	-0.063	-0.004
POLR2A (UniProt P24928)	-0.018	-0.019	-0.008	0.024	0.013	0.039	0.019	0.026	0.111	-0.042
PDSS2 (UniProt Q86YH6)	0.029	-0.011	-0.04	0.012	0.053	-0.025	0.026	-0.006	0.061	0.073
PMM1 (UniProt Q92871)	-0.021	-0.041	0.004	0.065	0.1	0.002	-0.007	-0.049	0.001	0.036
PHF5A (UniProt Q7RTV0)	0.008	-0.005	0.03	-0.034	-0.049	0.017	-0.03	-0.05	-0.02	0.022
PEF1 (UniProt Q9UBV8)	-0.053	0.108	0.079	-0.029	0.134	-0.064	0.109	0.035	-0.008	-0.069
POLR1A (UniProt O95602)	-0.055	-0.236	0.031	0.058	0.04	0.005	0.079	-0.096	0	0.125
POLR3B (UniProt Q9NW08)	-0.022	-0.027	-0.003	-0.09	0.004	0.022	0.025	-0.018	0.194	-0.088
POLR3K (UniProt Q9Y2Y1)	-0.082	0.005	-0.005	0.007	-0.057	-0.038	-0.235 (active)	-0.056	-0.006	0.031
PSMB4 (UniProt P28070)	-0.056	-0.024	-0.003	0.001	-0.024	-0.035	-0.028	0.001	0.008	0.037
PSMD9 (UniProt O00233)	0.015	0.015	0.022	-0.012	-0.068	0.041	0.006	0.008	0.009	0.03
PPP4R3B (UniProt Q5MIZ7)	0.022	0.023	0.013	-0.023	0.083	0.028	-0.023	-0.019	-0.003	-0.027
PTP4A1 (UniProt Q93096)	0.053	0.083	0.134	0.037	-0.042	0.038	0.062	0.027	-0.096	-0.127
PRKAR2B (UniProt P31323)	-0.017	0.066	-0.082	0.16	-0.004	0.012	-0.058	-0.083	-0.449 (active)	-0.636 (active)
PDCD6 (UniProt O75340)	-0.006	0.038	0.066	0.004	0.034	0.02	-0.061	0.029	0.024	-0.048
PNPLA8 (UniProt Q9NP80)	0.101	0.031	0.014	-0.029	0.008	0	0.089	0.022	0.018	0.037

Target	log2 fold change (erlotinib)	log2 fold change [1]	log2 fold change [2]	log2 fold change [3]	log2 fold change [4]	log2 fold change [5]	log2 fold change [6]	log2 fold change [7]	log2 fold change [8]	log2 fold change [9]
PTPMT1 (UniProt Q8WUK0)	-0.009	-0.017	0.202	0.053	0.009	0.015	0.03	0.013	-0.001	-0.045
PPID (UniProt Q08752)	0.114	0.111	-0.01	-0.021	0.075	0.007	0.095	0.021	-0.076	-0.118
POP1 (UniProt Q99575)	-0.01	0.028	-0.015	0.029	-0.011	0.022	0.017	-0.016	0	-0.01
PGGT1B (UniProt P53609)	0.024	0.036	0.114	0.006	0.049	-0.002	0.021	-0.036	0.054	0.027
PPP1R35 (UniProt Q8TAP8)	0.137	-0.064	-0.038	0.029	0.01	0.034	0.021	-0.031	0.009	0.001
PIP4K2B (UniProt P78356)	0.16	-0.022	0.082	-0.083	0.017	0.244	0.104	0.096	0.13	0.037
PLEKHM2 (UniProt Q8IWE5)	0.228	0.07	0.034	-0.03	0.075	0.069	0.082	-0.065	-0.005	-0.066
PAK4 (UniProt O96013)	0.155	-0.066	0.017	-0.04	0.015	0.048	-0.068	-0.013	0.062	-0.03
PTRH2 (UniProt Q9Y3E5)	0.015	0.048	0.125	-0.002	0.049	-0.004	0.169	-0.022	-0.038	0.007
PRKCB isoform 2 (UniProt P05771)	0.038	0.031	0.038	0	0.086	0.004	0.021	0.037	0	-0.067
PPT2 isoform 3 (UniProt Q9UMR5)	0	0.056	0.033	-0.001	-0.026	-0.02	0.038	0.039	-0.012	0.031
PIR (UniProt O00625)	-0.027	-0.058	0.025	0.464 (active)	0.111	0.031	-0.027	0.225 (active)	-0.053	-0.002
PPIL2 (UniProt Q13356)	0.061	0.072	0.064	-0.033	0.047	0.004	0.026	0.067	-0.052	-0.079
PTGES3 (UniProt Q15185)	0.005	0.095	0.079	-0.05	0.019	0.007	0.043	-0.014	-0.014	-0.049
PARN (UniProt O95453)	0	0.052	0.08	-0.008	-0.028	0.034	-0.019	-0.001	-0.02	0.109
PIP4K2C (UniProt Q8TBX8)	0.482	-0.063	0.023	-0.129	0.059	0.575	0.139	0.21	0.493	-0.025
PEA15 isoform 2 (UniProt Q15121)	0.001	0.042	0.056	0.026	-0.014	0.055	-0.006	0.072	0.016	-0.064
PRMT8 (UniProt Q9NR22)	-0.008	0.03	0.159	-0.067	0.099	-0.005	0.122	0.042	0.012	0.028
PDLIM7 (UniProt Q9NR12)	0.013	0.039	0.1	-0.037	-0.01	0.002	0.073	0.016	-0.01	0.133
PTMA (UniProt P06454)	0.06	0.159	0.192	0.005	-0.136	0.006	0.197	0.189	-0.148	0.151
